# Measurements as given in the supplement of paper PMC9254222.
# In all, about 1,100 compounds were measured (“Renilla luciferase signal (cell health) relative to plate median”: median about 0.97, highest 2% from about 1.6 on). The list comes from a sample in which the highest values are over-represented; it also holds similar structures and randomly drawn compounds.
# System: HEK293T (UBE3A T485A transfected, BAR Wnt reporter)
# Test: Renilla luciferase signal (cell health) relative to plate median (fold (linear ratio)); higher = higher Renilla signal
# Conditions: 24 h
# How it was run: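 Chemicals at 0.01–100 uM were left on transfected HEK293T cells for 24 h, after a four-hour wait following transfection. The cells held a BAR firefly luciferase Wnt reporter, TK-Renilla and an expression plasmid. Wnt activity, as the firefly/Renilla ratio from a Dual-Glo luciferase readout, and cell health, as raw Renilla, were median-centred within each plate. Results average four biological replicates.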
Compound,Renilla luciferase signal (concentration: 0.1 uM),Renilla luciferase signal (concentration: 1 uM),Renilla luciferase signal (concentration: 10 uM),Renilla luciferase signal (concentration: 100 uM),Renilla luciferase signal (concentration: 0.01 uM)
CNCc1cc(F)ccc1Oc1ccc(Cl)c(Cl)c1,0.817,0.874,0.723,0.0625,–
COC(=O)c1ccccc1O [Methyl salicylate],1.22,1.13,1.23,0.53,–
NC(=O)c1nc(-c2cccc(-c3cc(F)ccc3OCC(F)(F)C(F)(F)F)c2)n[n-]1.O.[K+],0.946,0.78,0.498,0.0369,–
CC(C)(O)c1ccc(CNC(=O)c2cccnc2Oc2ccc3nonc3c2)cc1,0.961,0.975,0.999,0.124,–
O=c1ccc2ccccc2o1 [Coumarin],1.21,1.07,1.11,1.15,–
CCCCCCc1ccc(O)cc1O [4-Hexylresorcinol],0.881,1.04,0.888,0.0332,–
CC(=O)c1ccccc1 [Acetophenone],0.867,0.964,0.94,1.11,–
Cn1c(=O)c2[nH]cnc2n(C)c1=O [Theophylline],0.944,0.973,0.911,1.09,–
"CC(C)c1cccc(C(C)C)c1 [1,3-Diisopropylbenzene]",1.12,1.28,1.17,1.7,–
COCCO [2-Methoxyethanol],1.02,0.98,0.983,1.53,1.12
CC1(C)CC(N=C=O)CC(C)(CN=C=O)C1 (stereo not given) [Isophorone diisocyanate],0.927,0.855,0.865,0.953,–
CCCCCCCCCCCCCCCCOS(=O)(=O)[O-].[Na+] [Sodium hexyldecyl sulfate],1.11,1.05,1.11,0.434,–
CCN(CC)C(=O)c1cccc(C)c1,0.897,0.949,0.847,1.79,0.895
CCCN(CCC)C(=O)SCC,0.898,1.09,0.918,2.92,0.911
CCOc1cccc(-n2cc(C(=O)N3CCN(c4cc(C(=O)[O-])c5ccccc5c4)CC3)nc2-c2ccc(C)cc2)c1.[Na+],0.869,0.966,0.903,0.0785,–
NC(=O)N/N=C/c1ccc([N+](=O)[O-])o1 [Nitrofurazone],1.03,1.13,1.44,0.334,–
c1ccc2cc3ccccc3cc2c1 [Anthracene],1.34,1.26,0.952,0.992,–
Oc1cc2ccccc2c2ccccc12 [9-Phenanthrol],1.08,1.05,1.01,0.0207,–
CC(C)CC(C=O)NC(=O)C(CC(C)C)NC(=O)C(CC(C)C)NC(=O)OCc1ccccc1 (stereo not given),0.675,0.0628,0.00775,0.00453,0.694
